BAZ2B block: blocks human BAZ2B. AID 504333. Q9UIF8. 360,000 compounds, 4.4% hits. AlphaScreen BAZ2B-H3K14Ac peptide displacement. Potency, µM (highest dose often 114 µM), actives largely listed as inhibitors; note: nearly all actives have a fitted effect of over 60% in size
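BAZ2B (50 nM) with biotin-H3(5-23)K14Ac peptide (50 nM) in PBS pH 7.4, 0.01% Tween-20, preformed 30 min, then compound 30 min at room temperature; top concentration 110uM. AlphaScreen streptavidin donor/nickel chelate acceptor beads (10 ug/mL final), 20 min dark, signal read.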
HP1b binding inh: HP1-beta chromodomain-methylated histone interaction inhibition; AlphaScreen HP1-beta / biotin-H3K9me3 peptide binding; P83916; 390,000 compounds, 0.56% hits; AID 540317; Potency, µM (series often up to 114 µM), usual class: inhibitors; note: nearly all actives have a fitted effect of over 70% in size
Target sequence (P83916 whole entry, looked up): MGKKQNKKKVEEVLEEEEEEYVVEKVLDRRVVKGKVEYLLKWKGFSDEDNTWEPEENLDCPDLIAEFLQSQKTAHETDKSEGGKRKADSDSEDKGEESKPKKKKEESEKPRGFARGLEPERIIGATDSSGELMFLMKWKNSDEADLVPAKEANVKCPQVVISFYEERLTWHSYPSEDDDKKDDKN
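HP1-beta protein (50 nM final) preincubated 30 min at room temperature with biotinylated H3(1-18)K9me3 peptide (50 nM) in PBS pH 7.4, 0.01% Tween-20, then compound added for 30 min. AlphaScreen streptavidin donor/nickel chelate acceptor beads (10 ug/mL final), 30 min dark, luminescence read.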
JMJD2A Tudor: inhibitors of human JMJD2A Tudor domain; O75164; AlphaScreen JMJD2A-Tudor / H3K4me3 peptide binding; Potency, µM (doses to about 114 µM), hits mostly inhibitors; 390,000 compounds, 4.4% hits; note: nearly all actives have a fitted effect of over 50% in size
Six1-Eya2 blk: blocks human Six1 binding to Eya2 | Q15475+O00167 | 360,000 compounds, 0.56% hits | AID 651725 | AlphaScreen GST-Six1/His-Eya2 binding, biochemical; hits give low values | activity change, % (test concentration not listed); in the data active = activity change below about -65%; inconclusive = mostly about -30% to -63%
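AlphaScreen luminescence read after one hour at 37 °C in darkness. Pin-transferred compounds met GST-Six1 and His-Eya2 protein (5X stock 250 nM/500 nM) plus glutathione donor and Ni-chelate acceptor beads (5X, 50 ug/mL).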
TDP1 block: TDP1 (human) enzyme inhibition | Q9NUW8 | 350,000 compounds, 0.28% hits | recombinant TDP1, AlphaScreen DNA substrate cleavage | Potency, µM (top dose mostly 130 µM), most hits filed as inhibitors | AID 485290; note: nearly all actives have a fitted effect of over 40% in size
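Compounds were preincubated with Tdp1 (1 nM final) for 15 min at room temperature before substrate (15 nM final) started a 5 min reaction; beads (10 ug/ml final) were then added for 10 min before AlphaScreen detection.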
CtBP-E1A inh: CtBP/E1A binding inhibition; AlphaScreen GST-E1A/His-CtBP binding, 1536-well; hits give low values; activity change, % (no concentration beside the values); 340,000 compounds, 0.49% hits; in the data active = activity change below about -65%; inconclusive = mostly about -30% to -63%
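In 5 uL wells, 23 nL compound meets equimolar GST-E1A and His-CtBP (5X stock 125 nM each) for 2 h, 37 °C. Beads (5X, 50 ug/mL) then 1 h, 37 °C, dark.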
Numbers stand for hits; i = inactive; ? = inconclusive; nt = not tested or not shown; [ ] = remark or other dose. A selection: hits, their analogues and other compounds. The true share with any hit is near 5.3%. Unless noted, calls come from the whole dose curve; as a rule, active = well fitted inhibition curve with a large enough effect; inconclusive = small, poorly fitted or top-dose-only effect; inactive = no such curve, though single readings can be large or run the other way.

SMILES | BAZ2B block | HP1b binding inh | JMJD2A Tudor | Six1-Eya2 blk | TDP1 block | CtBP-E1A inh
Nc1c(C(=O)N2CCOCC2)sc(=S)n1-c1ccccc1 | i | i | ? | i | i | i
CC1CN(CCOc2ccc([N+](=O)[O-])cc2)CC(C)O1 (stereo unspecified) | ? | ? | 6.3µM | i | i | i
Cc1ccccc1CN(C)C1CCN(C)CC1 | i | i | i | i | nt | nt
COc1ccc(NS(=O)(=O)c2ccc3c(c2)CCCN3C(=O)C2CCC2)cc1OC | i | i | i | nt | i | nt
COc1ccc2c(c1)c1c(c(=O)n(CCc3ccccc3)c(=O)n1Cc1ccc(F)cc1)n2C | i | i | i | nt | i | nt
O=C(NC1CCCCC1)N1CCN(Cc2nc3ccccc3c(=O)[nH]2)CC1 | nt | i | 10µM | i | nt | i
CC(=O)c1ccc(OC2C=CC(C#Cc3ccc(Br)cc3)OC2CO)cc1 (stereo unspecified) | nt | nt | nt | nt | i[21 µM] | nt
CCc1ccc(NC(=O)CN(Cc2ccccc2)S(=O)(=O)c2ccc3nc(C)sc3c2)cc1 | i | i | i | nt | i | nt
O=C(NC1CCCc2ccccc21)c1ccc2c(c1)sc1nc(-c3ccccc3)cn12 (stereo unspecified) | i | i | i | nt | i | nt
COC(=O)C1=C(C)N(Cc2ccccc2)[C@]23O[C@](C(=O)OC)(C(=O)N2C1c1ccccc1)C(C(=O)OC)C3C(=O)OC (stereo partly specified) | nt | nt | nt | nt | i[21 µM] | nt
CNC(=O)c1ccc2nc(-c3ccco3)c(-c3ccco3)nc2c1 | nt | 18µM | 18µM | nt | 11µM | nt
COc1ccc(-c2nn(CC(=O)NCc3ccccc3)c3c2cnc2ccc(F)cc23)cc1 | i | i | i | nt | i | nt
CCOC(=O)N1CCN(C(=O)CCCn2c(=S)[nH]c3ccsc3c2=O)CC1 | ? | i | 22µM | i | i | i
CCn1c(SCC(=O)c2ccc(Cl)cc2)nnc1-c1ccoc1C | i | i | 50.1µM | i | i | i
O=c1[nH]c2ccccc2nc1/C=C/c1ccc(Cl)cc1 | i | i | 10µM | i | i | i
CC1CC(C)(C)CC2(C1)NC(=S)N(c1ccccc1)N2 (stereo unspecified) | i | i | i | i | i | i
N#Cc1nc(Nc2cc(F)cc(F)c2)c2ncn(CCO)c2n1 | nt | nt | i | nt | nt | nt
CC1CN(CCCCSc2ccccc2)CC(C)O1 (stereo unspecified) | i | i | i | i | nt | nt
C=CCn1c(SCCN)nnc1-c1cccc(S(=O)(=O)N2CCOCC2)c1 | nt | i | 14µM | i | nt | i
O=C(OCc1cc(=O)n2c(n1)sc1ccccc12)c1ccc(O)cc1 | ? | i | i | i | i | i
O=C(COC(=O)c1nc(Cl)ccc1Cl)Nc1ccccc1OC(F)F | i | i | i | i | i | i
Cc1cccc(NC(=O)/C(=C\c2ccco2)NC(=O)c2cccs2)c1 | i | ? | 89.1µM | i | i | i
COc1cc(NC(=O)CC(C)S(=O)(=O)c2ccc3c(c2)CCN3C(C)=O)cc(OC)c1OC (stereo unspecified) | i | i | i | nt | i | nt
COc1ccc(C(CCNCc2ccc(N(C)C)cc2)c2ccccc2)cc1 (stereo unspecified) | 11.2µM | 39.8µM | 25.1µM | ? | nt | ?
c1ccc2c(CN3CCOCC3)c3ccccc3c(CN3CCOCC3)c2c1 | i | i | i | i | i | i
SMILES | BAZ2B block | HP1b binding inh | JMJD2A Tudor | Six1-Eya2 blk | TDP1 block | CtBP-E1A inh
O=C(CNCc1ccccc1Cl)Nc1cc(S(=O)(=O)N2CCOCC2)ccc1Cl | nt | ? | 7.9µM | i | i | i
COc1cccc2[nH]c3c(N4CCN(Cc5ccc6c(c5)OCO6)CC4)ncnc3c12 | 35µM | nt | nt | nt | i | nt
O=C(COc1ccc(Cl)cc1)N1N=C(c2cccs2)CC1c1ccco1 (stereo unspecified) | nt | i | i | i | nt | i
CCN(CC)S(=O)(=O)c1ccc(C(=O)Nc2nnc(CSC)o2)cc1 | 79µM | i | i | i | i | i
CNCCN(C)c1nc(-c2cccs2)nc2ccccc12 | nt | i | i | nt | i | nt
Cc1cccc(S(=O)(=O)c2cn(C)c3cc(N4CCN(c5ccccc5)CC4)c(F)cc3c2=O)c1 | i | i | i | nt | i | nt
CCCCCOc1ccc(CN2CCOCC2)cc1Cl | i | i | i | i | i | i
CN(C)c1ccc(NC(=O)CSCc2nc3c(nnn3Cc3ccc(F)cc3)c(=O)[nH]2)cc1 | ? | i | 50µM | i | i | i
NC(=O)c1cc[n+](CC2=C(C(=O)O)N3C(=O)[C@@H](NC(=O)C(c4ccccc4)S(=O)(=O)[O-])[C@H]3SC2)cc1 (stereo partly specified) | i | ? | 1.1µM | ? | i | i
COC(=O)c1ccc(-c2ccc(/C=N/N3C(=O)C4C5C=CC(C6CC56)C4C3=O)o2)cc1 (stereo unspecified) | 56µM | i | ? | i | i | i
CCCc1cc(C(=O)N/N=C/c2cccn2C)cs1 | 45µM | ? | ? | i | i | i
COc1ccc(C(=O)C(=O)N2CCC(Cc3ccccc3)CC2)cc1OC | nt | nt | nt | i | nt | i
COc1ccc(CN(C)C(=O)Cn2ccsc2=N)cc1OC | i | i | i | i | nt | i
CCOc1ccc(-c2cc(C(=O)Nc3ccc(NC(C)=O)cc3)no2)cc1 | i | i | i | nt | i | nt
CC(C)Oc1ccc(CNC(=O)c2ccc3c(c2)nc2n3CCCCC2)cc1 | i | i | i | nt | i | nt
Cc1ccc(C)c(NC(=O)CCc2ccc(C)o2)c1 | ? | i | i | i | i | nt
COc1cc(N=c2oc3c(C)ncc(CO)c3cc2C(N)=O)cc(OC)c1OC | ? | i | i | -79 | i | i
CCOC(=O)C1=C(C)N=C2SCCC(=O)N2C1c1ccc(OCc2ccccc2)c(OC)c1 (stereo unspecified) | i | i | i | nt | i | nt
COc1ccc(C(=O)COC(=O)[C@H](C)Nc2ccc(C(F)(F)F)cc2[N+](=O)[O-])c(OC)c1 | 50.1µM | i | i | i | i | i
CCN1CCN(c2ncc3c(n2)CCN(Cc2ccc(OC)c(OC)c2)C3)CC1 | i | i | i | nt | i | nt
O=C(Cn1cc(S(=O)(=O)Cc2cccc(Cl)c2)c2ccccc21)NCCc1ccccc1 | i | i | i | nt | i | nt
CN(C)c1ccc(CN(Cc2ccco2)C(=O)c2ccc(F)cc2)cc1 | 35µM | ? | 45µM | nt | i | nt
O=C(CCCN1C(=O)/C(=C/c2ccccc2Cl)SC1=S)Nc1cccnc1 | ? | i | 22µM | i | i | i
O=C(CSc1nc(-c2ccc(F)cc2)nc2c1Cc1ccccc1O2)Nc1cccc(C(=O)O)c1 | 7.94µM | ? | 10µM | ? | 3.98µM | i
CCN(CC)c1ccc(-c2sc(Nc3ccccc3)n[n+]2-c2ccc(F)cc2)cc1 | 28µM | i | 56µM | i | nt | i
SMILES | BAZ2B block | HP1b binding inh | JMJD2A Tudor | Six1-Eya2 blk | TDP1 block | CtBP-E1A inh
C=CCOc1ccccc1CN1CCSCC1 | 56µM | ? | 6.3µM | i | i | i
CCn1ncc(Br)c1C(=O)Nc1ccccc1OC | i | i | 56µM | i | i | i
Cc1cc2c(s1)c1cnn(Cc3cc(OC(F)(F)F)ccc3F)c(=O)c1n2C | nt | nt | i | nt | nt | nt
Cc1cccc(NC(=S)N/N=C/c2cccn2Cc2ccc(F)cc2)c1 | 8.91µM | i | i | i | i | i
O=C(O)CC1S/C(=N/N=C/C=C/c2ccccc2[N+](=O)[O-])NC1=O (stereo unspecified) | i | i | ? | i | i | i
CC(C)(C)C(=O)Nc1ccc(C(=O)Nc2cccc(Oc3ccc(C(=O)O)c(C(=O)O)c3)c2)cc1 | i | i | i | i | 35µM | nt

Source: PubChem
